Experimental data published in PubChem BioAssay AID1159580 (chemical genetic matrix, 2015).
The campaign covered roughly 5,500 compounds. About 2,000 (36%) were called active. Another 18% or so got no clear call; they are omitted. No stated cut-off is given here; in the data, active means normalized growth mostly below about 0.91 (no sharp cut-off); inconclusive means no clear call, values can overlap the other calls; inactive means mostly above about 0.92. Some of the results follow.

Assay: chemical genetic growth profiling, strain panel (AID 1159580);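 further: tested at 20 µM; growth read once vehicle control cultures reached saturation at 30 °C; 1 = growth at the plate median or of vehicle wells; lower values mean less growth of the strain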
Details: growth OD

Measured: normalized growth

Nc1cc(-c2ccc(Cl)cc2)nc(N)n1
inactive: S. cerevisiae deletion strains, locus YAL013W, strain DEP1, active compounds read low 0.997 | S. cerevisiae deletion strains, locus YBR229C, strain ROT2, active compounds read low 0.991 | S. cerevisiae deletion strains, locus YDL101C, strain DUN1, active compounds read low 0.995 | S. cerevisiae deletion strains, locus YDL134C, strain PPH21, active compounds read low 0.959 | S. cerevisiae deletion strains, locus YDR150W, strain NUM1, active compounds read low 1.02 | S. cerevisiae deletion strains, locus YEL061C, strain CIN8, active compounds read low 0.995 | S. cerevisiae deletion strains, locus YGR078C, strain PAC10, active compounds read low 0.999 | S. cerevisiae deletion strains, locus YHR030C, strain SLT2, active compounds read low 0.963 | S. cerevisiae deletion strains, locus YHR087W, strain rtc3, active compounds read low 0.993 | S. cerevisiae deletion strains, locus YJL187C, strain SWE1, active compounds read low 1 | S. cerevisiae deletion strains, locus YJR043C, strain POL32, active compounds read low 0.982 | S. cerevisiae deletion strains, locus YJR075W, strain HOC1, active compounds read low 0.972 | S. cerevisiae deletion strains, locus YKL190W, strain CNB1, active compounds read low 0.965 | S. cerevisiae deletion strains, locus YLR039C, strain RIC1, active compounds read low 0.914 | S. cerevisiae deletion strains, locus YLR058C, strain SHM2 (second series), active compounds read low 0.993 | S. cerevisiae deletion strains, locus YLR085C, strain ARP6, active compounds read low 1.02 | S. cerevisiae deletion strains, locus YLR262C, strain YPT6, active compounds read low 0.85 | S. cerevisiae deletion strains, locus YML094W, strain GIM5, active compounds read low 1.03 | S. cerevisiae deletion strains, locus YMR219W, strain ESC1, active compounds read low 0.991 | S. cerevisiae deletion strains, locus YMR263W, strain SAP30, active compounds read low 0.996 | S. cerevisiae deletion strains, locus YNL153C, strain GIM3, active compounds read low 0.992 | S. cerevisiae deletion strains, locus YNL298W, strain CLA4 (second series), active compounds read low 0.992 | S. cerevisiae deletion strains, locus YNL322C, strain KRE1, active compounds read low 0.99 | S. cerevisiae deletion strains, locus YNR030W, strain Alg12, active compounds read low 1 | S. cerevisiae deletion strains, locus YOL006C, strain TOP1, active compounds read low 0.944 | S. cerevisiae deletion strains, locus YPL055C, strain LGE1, active compounds read low 1.02 | S. cerevisiae deletion strains, locus YPL241C, strain CIN2, active compounds read low 0.995 | S. cerevisiae deletion strains, locus YPR135W, strain CTF4, active compounds read low 0.939 | S. cerevisiae strains, strain wild type, active compounds read low 0.966
